This is an account of results in PubChem BioAssay (Tox21).

The structures appear in SMILES notation. Where “and” joins values, the source holds several entries; their conditions need not be identical. Equal entries are not always repeated. Records with an inconclusive call do not appear. Entries that show only a call come without a potency. The source holds several records for some structures; these can differ, active in one and inactive in another. Calls of active or inactive are those of the source. Calls follow the shape of the dose curve; as a rule, active = well fitted cell-killing curve with a large enough effect in the repeat runs; inconclusive = weak or mixed curves, or effect the other way; inactive = flat fitted curve, though single readings scatter.
Potency is read from the fitted curve at half-maximal effect.

A short description of this experiment: qHTS RealTime-Glo MT Cell Viability Assay in HEK293 cells - 24 hour (AID 1224886). Also: nearly all actives have a fitted effect of over 50% in size. As to activity change, negative = cytotoxicity: top concentration of the series differs between compounds. The conditions noted are these: RealTime-Glo luminescence; series mostly up to 76.8 µM; activity change, negative = cytotoxicity: at the top concentration. From the text:
National Center for Advancing Translational Sciences [NCATS]
NIH Chemical Genomics Center [NCGC]
U.S. Environmental Protection Agency [EPA]
National Institutes of Environmental Health Sciences [NIEHS]
National Toxicology Program [NTP]
U.S. Food and Drug Administration [FDA]
Measure of cell viability is critical in the cell-base assay. Analysis of cell viability is necessary for the characterization of cell responses to cytotoxic drugs and environmental stress. A RealTime-Glo MT Cell Viability Assay to monitor cell viability in real time of continues cell culture during 40 hours of compound treatment was used to screen Tox21 10K library compounds in Hek293 cells. The RealTime-Glo MT Cell Viability Assay is a nonlytic, homogeneous, bioluminescent method to measure cell viability in real time using a simple, plate-based method. The assay involves adding NanoLuc luciferase and a cell-permeant prosubstrate to cells in culture. Viable cells reduce the proprietary prosubstrate to generate a substrate for NanoLuc luciferase. This substrate diffuses from cells into the surrounding culture medium, where it is rapidly used by the NanoLuc Enzyme to produce a luminescent signal. The signal correlates with the number of viable cells, making the assay well suited for cytotoxicity studies.
Tox21 Assay Protocol Summary:
The mixture of Hek293 cell suspension and reagents were dispensed at 600cells/6 ul/well in 1536-well tissue culture treated black solid bottom plates using a Multidrop dispenser. After the assay plates were incubated at a 37 C/5% CO2 incubator for 5 hours, 23 nL of compounds dissolved in DMSO, positive and negative controls was transferred to the assay plate by a pintool work station. The plates were incubated at 37 C for 40 hours. The luminescence intensity were measured at 0h, 8h, 16h, 24h, 32h and 40h time points using ViewLux plate reader during compound treatment.
As for `FC(F)(F)C(Cl)Br` (stereo not given), the Potency entry is “inactive”.

For `CC(=O)Nc1ccc2c(c1)Cc1cc(NC(C)=O)ccc1-2`, the Potency entry is “inactive”.

On to `CCCCCCOCCOCCO`, for which the Potency result is “inactive”.

Consider `C/C=C/C(=O)N(CC)c1ccccc1C`, for which the Potency result was “inactive”.

As to `Oc1c(Cl)ccc(Cl)c1Cl`, the Potency result was “inactive”.

As to `NCCN`, the Potency entry was “inactive”.

Take `NCCOCCO`: the Potency result is “inactive”.

For the compound `Cc1ccc(S(=O)(=O)O)cc1C`, the Potency result was “inactive”.

For the compound `[O-]/[N+](=N\O)c1ccccc1`, the Potency entry was “inactive”.

Turning to `CC1(C)O[C@@H]2C[C@H]3[C@@H]4C[C@H](F)C5=CC(=O)C=C[C@]5(C)[C@@]4(F)[C@@H](O)C[C@]3(C)[C@]2(C(=O)CO)O1`, the Potency entry was “inactive”.

`CC1=CC(C)(C)Nc2ccccc21`: the Potency entry was “inactive”.

For `CC[C@]12CCCN3CCc4c(n(c5ccccc45)[C@@](O)(C(=O)OC)C1)[C@@H]32`, the Potency result was “inactive”.

With `CN(C)CCCN1c2ccccc2Sc2ccc(Cl)cc21`, the Potency is 24.5 µM (active) and 23.9 µM (active).

With `CNC[C@H](O)c1ccc(O)c(O)c1`, the Potency result was “inactive”.

Turning to `O=Cc1ccccc1C=O`, the “activity change, negative = cytotoxicity” value was 2.03% [at 35.3 µM] (inactive).

Regarding `O=C(O)COCCN1CCN(C(c2ccccc2)c2ccc(Cl)cc2)CC1` (stereo not given), the Potency result was “inactive”.

On to `c1ccc2c(c1)ccc1ncccc12`, for which the Potency entry is “inactive”.

On to `CC/C=C\C/C=C\C/C=C\CCCCCCCC(=O)O`, for which the “activity change, negative = cytotoxicity” value was 4.93% (inactive).

Turning to `CC(C)[C@@H]1CC[C@@H](C)CC1=O`, the Potency entry was “inactive”.

In the case of `O=C(O)c1cc(=O)[nH]c(=O)[nH]1`, the Potency entry was “inactive”.

Take `CCCCCCCCCCCCO`: the Potency result was “inactive”.

In the case of `CN(C)C`, the Potency result is “inactive”.

`Cc1ccc(C)c(O)c1`: the Potency result was “inactive”.

Turning to `O=C1OC2(c3ccccc31)c1cc(I)c(O)c(I)c1Oc1c2cc(I)c(O)c1I`, the Potency is 49.1 µM (active) and inactive.

In the case of `ClC/C=C/CCl`, the Potency result is “inactive”.

`C=CN1CCCC1=O`: the Potency result was “inactive”.

As to `Cc1cccc(Nc2ccccc2C(=O)O)c1C`, the Potency result was “inactive”.

On to `Nc1cc(Cl)c(N)c(Cl)c1`, for which the Potency result is “inactive”.

As for `CC1(C)NC(=O)N(c2ccc([N+](=O)[O-])c(C(F)(F)F)c2)C1=O`, the Potency is 24.5 µM (active) and inactive.

For the compound `Nc1ccc(O)c(N)c1`, the Potency result was “inactive”.

With `CC(C)[N+](C)(CCOC(=O)C1c2ccccc2Oc2ccccc21)C(C)C`, the “activity change, negative = cytotoxicity” value was -21.5% [at 35.3 µM] (inactive).

`CCC/C=C/C=O`: the Potency entry was “inactive”.

Consider `CC1(C)C(C=C(Cl)Cl)C1C(=O)OCc1cccc(Oc2ccccc2)c1` (stereo not given), for which the “activity change, negative = cytotoxicity” value is -25% (inactive).

As for `Brc1nc2ccccc2s1`, the Potency entry was “inactive”.

In the case of `CCC(=O)O[C@H]1[C@H](O[C@@H]2[C@@H](C)[C@H](O[C@H]3C[C@@](C)(OC)[C@@H](O)[C@H](C)O3)[C@@H](C)C(=O)O[C@H](CC)[C@@](C)(O)[C@H](O)[C@@H](C)C(=O)[C@H](C)C[C@@]2(C)O)O[C@H](C)C[C@@H]1N(C)C`, the “activity change, negative = cytotoxicity” value is -4.05% [at 35.3 µM] (inactive).

In the case of `C=CCNCC=C`, the Potency result was “inactive”.

In the case of `c1ccc2c(c1)ccc1cc3c(ccc4ccccc43)cc12`, the Potency entry was “inactive”.

Consider `C=CCCCCCCCCCC`, for which the Potency entry is “inactive”.

As to `C[N+](C)(C)CCO`, the Potency entry was “inactive”.

Turning to `COc1ccc(-c2coc3cc(O)cc(O)c3c2=O)cc1`, the Potency is 44 µM (active).
